This note sets out measurements from PubChem BioAssay (NCI).

Test systems include DU-145 prostate; K-562 leukemia; MALME-3M melanoma; MDA-MB-231 breast; RXF 393 renal; SF-268 CNS; SF-295 CNS; SF-539 CNS; UACC-257 melanoma; M14 melanoma.
Common to all, as to assay: NCI-60 one-dose screen, 48 h (100 = growth as untreated, 0 = no growth, -100 = all killed)
What all share (conditions): 10 µM unless noted

Compounds without any hit were thinned out: in the full panel of roughly 83,000, 20% have a hit.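 48-hour exposure, single concentration, 96-well plates; percent growth endpoint where 0 means no net growth. Active: below 10.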 A number with no mark means an inactive call. Activity calls are given as the source filed them.

Consider `C=C(C)[C@@H]1CC[C@]2(C(=O)OCCCC[P+](c3ccccc3)(c3ccccc3)c3ccccc3)CC[C@]3(C)[C@H](CC[C@@H]4[C@@]5(C)CC[C@H](OC(=O)C(Cl)Cl)C(C)(C)[C@@H]5CC[C@]43C)[C@@H]12`, for which the growth with DU-145 prostate is 14.4%; in the experiment on K-562 leukemia, -35.9% (active); in the experiment with MALME-3M melanoma it was -85.7% (active); in the experiment with MDA-MB-231 breast, -49.8% (active); in the experiment on RXF 393 renal it was -80.8% (active); in the experiment with SF-268 CNS, -15.7% (active). Also, the growth in the experiment with SF-295 CNS is -76.9% (active); in the experiment on SF-539 CNS, -44.2% (active); in the experiment with UACC-257 melanoma, -61% (active); in the experiment with M14 melanoma, -56.1% (active).
On to `Cc1cc(C)c2nc(Nc3nc(C)c(C)c(=O)[nH]3)nc(C)c2c1`, for which the growth in the experiment with DU-145 prostate is 19.1%; in the experiment on K-562 leukemia, 12.2%; in the experiment with MALME-3M melanoma, -6.48% (active); in the experiment with MDA-MB-231 breast, 27.8%; in the experiment with RXF 393 renal it was -32.4% (active); with SF-268 CNS, 26.9%. Besides, the growth in the experiment on SF-295 CNS is 11%; in the experiment with SF-539 CNS, 13.5%; in the experiment on UACC-257 melanoma, 14.1%; in the experiment with M14 melanoma, 13.7%.
`Nc1c(C(=O)Nc2ccccc2)sc2nc3c(cc12)CN(C(=O)OCc1ccccc1)CC3`: the growth was 59.4% in the experiment on DU-145 prostate; 21.5% in the experiment on K-562 leukemia; 52.3% in the experiment with MALME-3M melanoma; 68.4% in the experiment with MDA-MB-231 breast; 68.2% in the experiment on RXF 393 renal; 62.2% with SF-268 CNS. Also, the growth is 40.7% in the experiment on SF-295 CNS, 44.9% with SF-539 CNS, 59.6% in the experiment on UACC-257 melanoma and 26.5% in the experiment on M14 melanoma.
With `C=C1C(=O)O[C@H]2[C@H]1CC/C(COC(=O)CCCCC(=O)OC/C1=C/CC[C@@]3(C)O[C@H]3[C@H]3OC(=O)C(=C)[C@@H]3CC1)=C\CC[C@@]1(C)O[C@@H]21`, the growth with DU-145 prostate is 56.2%; with K-562 leukemia, 9% (active); in the experiment on MALME-3M melanoma, 25.5%; in the experiment on MDA-MB-231 breast it was 29.5%; in the experiment on RXF 393 renal, -44.1% (active); in the experiment with SF-268 CNS, 82.2%. Also, the growth was 101% in the experiment with SF-295 CNS, 46.5% in the experiment on SF-539 CNS, 81.9% with UACC-257 melanoma and 47.8% in the experiment with M14 melanoma.
For `N#Cc1c(-c2ccc(F)cc2)nc(N=Nc2c(O)[nH]c3ccc(Cl)cc23)nc1N1CCOCC1`, the growth with DU-145 prostate is 40%; with K-562 leukemia, 62.4%; in the experiment with MALME-3M melanoma, 38%; in the experiment with MDA-MB-231 breast, 26.9%; in the experiment with RXF 393 renal, 8.65% (active); with SF-268 CNS, 41.4%. The growth in the experiment on SF-295 CNS is 13.9%; in the experiment with SF-539 CNS it was 2.98% (active); with UACC-257 melanoma it was 57.3%; in the experiment on M14 melanoma it was 51.5%.
For `FC(F)(F)c1ccc2c(Nc3cccc(C4CC(c5ccccc5)=NN4c4ccc(Cl)cc4)c3)ccnc2c1` (stereo not given), the growth is 47.7% in the experiment with DU-145 prostate; 6.6% (active) in the experiment with K-562 leukemia; 83% in the experiment with MALME-3M melanoma; 68% in the experiment on MDA-MB-231 breast; 74.2% in the experiment on RXF 393 renal; 50.8% in the experiment with SF-268 CNS. The growth in the experiment with SF-295 CNS is 57.8%; with SF-539 CNS it was 86.9%; in the experiment on UACC-257 melanoma, 73.8%; in the experiment on M14 melanoma it was 41.2%.
Take `CCOC(=O)c1c(C)nc2c(c1N)/C(=C/c1ccccn1)C(=O)N2Cc1ccccc1`: the growth in the experiment with DU-145 prostate is 12.6%; in the experiment with K-562 leukemia it was -16% (active); in the experiment with MALME-3M melanoma, 31.4%; with MDA-MB-231 breast, 14.1%; in the experiment on RXF 393 renal, -76.4% (active); in the experiment with SF-268 CNS, 16.7%. The growth with SF-295 CNS was 65.6%; in the experiment with SF-539 CNS it was 11.1%; with UACC-257 melanoma it was 35.1%; with M14 melanoma, 0.865% (active).
For `C=C(C)[C@@H]1CC[C@]2(C(=O)OCCOCCOCC[P+](c3ccccc3)(c3ccccc3)c3ccccc3)CC[C@]3(C)[C@H](CC[C@@H]4[C@@]5(C)CC[C@H](OC(=O)C(Cl)Cl)C(C)(C)[C@@H]5CC[C@]43C)[C@@H]12`, the growth in the experiment on DU-145 prostate was 15.5%; in the experiment on K-562 leukemia, -20.9% (active); with MALME-3M melanoma, -82.9% (active); in the experiment with MDA-MB-231 breast it was -46.7% (active); in the experiment with RXF 393 renal it was -81.7% (active); in the experiment on SF-268 CNS it was 4.59% (active). Further, the growth with SF-295 CNS is -82.1% (active); in the experiment on SF-539 CNS, -20.2% (active); in the experiment with UACC-257 melanoma, -27.9% (active); with M14 melanoma, -80.9% (active).
Consider `C=C(C)[C@@H]1CC[C@]2(C(=O)OCCOCCOCC[P+](c3ccccc3)(c3ccccc3)c3ccccc3)CC[C@]3(C)[C@H](CC[C@@H]4[C@@]5(C)CC[C@H](C)C(C)(C)[C@@H]5CC[C@]43C)[C@@H]12`, for which the growth in the experiment with DU-145 prostate is -92.1% (active); in the experiment on K-562 leukemia, -65.7% (active); in the experiment with MALME-3M melanoma it was -79.4% (active); in the experiment on MDA-MB-231 breast it was -74% (active); in the experiment with RXF 393 renal, -85.3% (active); in the experiment on SF-268 CNS, -74.5% (active). The growth with SF-295 CNS is -87.5% (active); with SF-539 CNS it was -90.3% (active); in the experiment on UACC-257 melanoma, -88.1% (active); in the experiment with M14 melanoma, -77.4% (active).
As for `CC(=O)ON1CCCC(P(=O)(OCOC(=O)C(C)(C)C)OCOC(=O)C(C)(C)C)C1=O` (stereo not given), the growth with DU-145 prostate was 10.7%; with K-562 leukemia it was 3.72% (active); with MALME-3M melanoma, -8.77% (active); in the experiment with MDA-MB-231 breast it was -6.53% (active); in the experiment with RXF 393 renal it was -20.8% (active); in the experiment with SF-268 CNS it was 1.95% (active). Also, the growth was 34.5% in the experiment on SF-295 CNS, 11.3% in the experiment with SF-539 CNS, 19.2% in the experiment on UACC-257 melanoma and 12.9% with M14 melanoma.
Regarding `c1ccc(-c2n(Cc3ccc4ccccc4n3)cc[n+]2Cc2ccc3ccccc3n2)cc1`, the growth was 65.8% in the experiment with DU-145 prostate; 16.9% with K-562 leukemia; 19.8% with MALME-3M melanoma; 30.5% in the experiment on MDA-MB-231 breast; 52.2% in the experiment on RXF 393 renal; 41.8% in the experiment on SF-268 CNS. In addition, the growth with SF-295 CNS was 67.8%; with SF-539 CNS, 37.2%; with UACC-257 melanoma, -14.6% (active); in the experiment with M14 melanoma it was 34.6%.
For `COc1cc2nc3c(=O)n(CCN(C)C)cnn3c(=O)c2cc1OC`, the growth in the experiment on DU-145 prostate was 108%; in the experiment with K-562 leukemia, 125%; in the experiment with MALME-3M melanoma, 99.4%; in the experiment on MDA-MB-231 breast, 116%; in the experiment with RXF 393 renal it was 108%; in the experiment with SF-268 CNS it was 101%. The growth with SF-295 CNS is 99.5%; in the experiment on SF-539 CNS, 97.7%; with UACC-257 melanoma, 107%; in the experiment with M14 melanoma, 95.5%.
`COc1cc(NC(=O)Nc2cnc(Nc3ccc(N4CCOCC4)cc3)nc2Oc2ccc(F)cc2)cc(OC)c1`: the growth is 86.3% in the experiment on DU-145 prostate; 72.5% in the experiment with K-562 leukemia; 62.7% with MALME-3M melanoma; 87.6% in the experiment on MDA-MB-231 breast; 77.8% with RXF 393 renal; 75.8% in the experiment with SF-268 CNS. Besides, the growth was 109% in the experiment with SF-295 CNS, 89.1% with SF-539 CNS, 78% in the experiment on UACC-257 melanoma and 91.7% in the experiment with M14 melanoma.
